Measurements: PubChem BioAssay (NCI)
This is part of a sample that, as a whole, favours compounds with a hit. Of some 79,000 tested, about 15% had one in any assay. Active and inactive are the calls of the source. Rule as the data show it: active = growth inhibition above about 70%; inactive = the rest.

How the values were obtained:
[1] = NCI Yeast Anticancer Drug Screen. Data for the sgs1 mgt1 strain (AID 161);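 also: 0% = growth of cultures given vehicle only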; settings: S. cerevisiae sgs1 mgt1 strain, active compounds read high
Outline: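 Test agents were incubated with a DNA-repair-mutant yeast strain. Growth was then read and compared against vehicle-treated controls.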

[2] = NCI Yeast Anticancer Drug Screen. Data for the CLN2oe strain (AID 163);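 also: 0% = growth of vehicle-only control cultures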; settings: S. cerevisiae CLN2oe strain, active compounds read high
Outline: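 Inhibition relative to vehicle-treated yeast is reported. Cells: strain with genetic alteration in cell-cycle control, grown with compound.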

[3] = NCI Yeast Anticancer Drug Screen. Data for the cln2 rad14 strain (AID 165);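 also: 0% = growth equal to vehicle treated cultures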; settings: S. cerevisiae cln2 rad14 strain, active compounds read high
Outline: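 Each compound was tested on cln2 rad14 yeast. Inhibition of growth was calculated against vehicle-exposed controls.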

[4] = NCI Yeast Anticancer Drug Screen. Data for the bub3 strain (AID 167); settings: S. cerevisiae bub3 mutant strain, active compounds read high
Outline: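 In this screen, a yeast mutant lacking normal mitotic checkpoint function is challenged with compound. Relative growth versus vehicle gives the inhibition value.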

[5] = NCI Yeast Anticancer Drug Screen. Data for the wt2 strain (AID 169);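 also: 0% = growth of vehicle-treated yeast cultures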; settings: S. cerevisiae wt2 strain growth inhibition, active compounds read high
Outline: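 Inhibition of yeast growth was determined after compound treatment, normalised to controls receiving only vehicle.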

[6] = NCI Yeast Anticancer Drug Screen. Data for the mlh1 strain (AID 171);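 also: 0% = growth of vehicle-treated control cultures of the same strain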; settings: S. cerevisiae mlh1 strain growth inhibition, active compounds read high
Outline: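 Vehicle-normalised growth inhibition of a repair- or checkpoint-altered yeast strain following compound treatment.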

[7] = NCI Yeast Anticancer Drug Screen. Data for the sgs1 strain (AID 173);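 also: 0% = growth of vehicle-only control cultures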; settings: S. cerevisiae sgs1 mutant, active compounds read high
Outline: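 Screen format: yeast with repair or checkpoint alterations, compound exposure, growth read relative to vehicle.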

[8] = NCI Yeast Anticancer Drug Screen. Data for the mlh1 rad18 strain (AID 175); settings: S. cerevisiae mlh1 rad18 strain growth inhibition, active compounds read high
Outline: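 Vehicle-treated cultures served as the reference for growth inhibition in a yeast strain carrying DNA damage repair alterations exposed to each compound.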

[9] = NCI Yeast Anticancer Drug Screen. Data for the rad18 strain (AID 177); settings: S. cerevisiae rad18 mutant growth inhibition, active compounds read high
Outline: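 Test articles were incubated with altered yeast defective in DNA damage repair. Results are given as inhibition of growth versus vehicle.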

[10] = NCI Yeast Anticancer Drug Screen. Data for the rad52 strain (AID 147);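 also: 0% = growth of vehicle-treated control cultures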; settings: S. cerevisiae rad52 mutant growth inhibition, active compounds read high
Outline: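 Vehicle-treated cultures served as the reference for growth inhibition of compound-exposed yeast bearing a DNA repair mutation.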

[11] = NCI Yeast Anticancer Drug Screen. Data for the wt1 strain (AID 149);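 also: 0% = growth of vehicle-treated wt1 cultures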; settings: S. cerevisiae wt1 strain (SPY 50644) growth inhibition, active compounds read high
Outline: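 wt1 strain grown with compound or vehicle; inhibition taken from the growth difference.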

[12] = NCI Yeast Anticancer Drug Screen. Data for the rad50EPP+ strain (AID 151);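 also: 0% = growth of vehicle-treated control cultures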; settings: S. cerevisiae rad50 mutant strain, active compounds read high
Outline: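 In this screen, rad50EPP+ yeast were exposed to compounds. Growth inhibition was scored against vehicle-treated controls.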

[13] = NCI Yeast Anticancer Drug Screen. Data for the rad50 strain (AID 155);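 also: 0% = growth of vehicle-only cultures of the same strain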; settings: S. cerevisiae rad50 strain growth inhibition, active compounds read high
Outline: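 DNA repair mutant yeast, compound exposure, growth read-out; inhibition is taken relative to vehicle.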

[14] = NCI Yeast Anticancer Drug Screen. Data for the mec2-1 strain (AID 157); settings: S. cerevisiae mec2-1 strain, active compounds read high
Outline: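 Vehicle-treated cultures served as reference for growth inhibition of compound-exposed mec2-1 yeast.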

[15] = NCI Yeast Anticancer Drug Screen. Data for the rad14 strain (AID 159);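 also: 0% = growth of vehicle-treated control cultures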; settings: S. cerevisiae rad14 strain growth inhibition, active compounds read high
Outline: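 DNA repair-defective yeast, compound-exposed; % growth inhibition derived by comparison with vehicle-treated controls.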

[16] = NCI Yeast Anticancer Drug Screen. Data for the mgt1 strain (AID 153); settings: S. cerevisiae mgt1 mutant growth inhibition, active compounds read high
Outline: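 mgt1 strain exposed; growth vs vehicle control recorded as inhibition.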

[17] = at 5.0 µM (retest, dose inferred, filed as 0.5)
[18] = at 50.0 µM (retest, dose inferred, filed as 5.0)

Measured: growth inhibition

C=Cc1cnc([N+](=O)[O-])n1C
inactive: [2]; at 1.2 µM -14% | [2]; at 3.7 µM 8% | [2]; at 11.0 µM 14% | [2]; at 33.0 µM 33% | [3]; [17] 39% | [4]; at 1.2 µM -5% | [4]; at 3.7 µM -2% | [4]; [17] 8% | [4]; at 11.0 µM -2% | [4]; at 33.0 µM 20% | [4]; [18] 69% | [5]; at 1.2 µM -31% | [5]; at 3.7 µM -43% | [5]; at 11.0 µM -34% | [5]; at 33.0 µM 63% | [6]; at 1.2 µM -4% | [6]; at 3.7 µM 7% | [6]; at 11.0 µM 18% | [6]; at 33.0 µM 44% | [7]; at 1.2 µM 22% | [7]; at 3.7 µM 51% | [7]; at 11.0 µM 69%
active: [1]; at 50.0 µM 83.1% | [2]; at 100.0 µM 86% | [3]; [18] 93% | [3]; at 50.0 µM 90.2% | [4]; at 50.0 µM 82.1% | [4]; at 100.0 µM 82% | [5]; at 100.0 µM 96% | [6]; at 100.0 µM 90% | [7]; at 33.0 µM 85% | [7]; at 100.0 µM 92% | [8]; [17] 79% | [8]; [18] 90% | [8]; at 50.0 µM 90.2% | [9]; at 1.2 µM 85% | [9]; at 3.7 µM 92% | [9]; at 11.0 µM 94% | [9]; at 33.0 µM 94% | [9]; at 100.0 µM 94%

O=[N+]([O-])/C(C(Cl)=C(Cl)Cl)=C1/OCCS1
inactive: [10]; at 1.2 µM 30% | [11]; at 1.2 µM 4% | [11]; at 3.7 µM 30% | [12]; at 1.2 µM 20% | [12]; at 3.7 µM 37% | [12]; at 11.0 µM 61% | [12]; at 100.0 µM 64% | [13]; at 1.2 µM 19% | [13]; at 3.7 µM 56% | [13]; [17] 16% | [14]; at 1.2 µM 24% | [14]; at 3.7 µM 55% | [14]; [17] 11% | [15]; at 1.2 µM 14% | [15]; at 3.7 µM 39% | [2]; at 1.2 µM 15% | [2]; at 3.7 µM 44% | [3]; [17] -2% | [4]; at 1.2 µM 6% | [4]; at 3.7 µM 27% | [4]; [17] -12% | [5]; at 1.2 µM 7% | [5]; at 3.7 µM 32% | [6]; at 1.2 µM 11% | [6]; at 3.7 µM 48% | [7]; at 1.2 µM 42% | [8]; [17] 60%
active: [10]; at 3.7 µM 72% | [10]; at 11.0 µM 97% | [10]; at 33.0 µM 99% | [10]; at 100.0 µM 99% | [11]; at 11.0 µM 94% | [11]; at 33.0 µM 99% | [11]; at 100.0 µM 99% | [12]; at 33.0 µM 77% | [13]; at 11.0 µM 95% | [13]; at 33.0 µM 99% | [13]; [18] 100% | [13]; at 50.0 µM 90.5% | [13]; at 100.0 µM 99% | [14]; at 11.0 µM 97% | [14]; at 33.0 µM 98% | [14]; [18] 100% | [14]; at 50.0 µM 93.6% | [14]; at 100.0 µM 98% | [15]; at 11.0 µM 96% | [15]; at 33.0 µM 99% | [15]; at 100.0 µM 98% | [2]; at 11.0 µM 94% | [2]; at 33.0 µM 98% | [2]; at 100.0 µM 99% | [3]; [18] 99% | [3]; at 50.0 µM 91% | [4]; at 11.0 µM 90% | [4]; at 33.0 µM 99% | [4]; [18] 100% | [4]; at 50.0 µM 92.5% | [4]; at 100.0 µM 98% | [5]; at 11.0 µM 95% | [5]; at 33.0 µM 99% | [5]; at 100.0 µM 99% | [6]; at 11.0 µM 97% | [6]; at 33.0 µM 99% | [6]; at 100.0 µM 98% | [7]; at 3.7 µM 78% | [7]; at 11.0 µM 97% | [7]; at 33.0 µM 99% | [7]; at 100.0 µM 99% | [8]; [18] 100% | [8]; at 50.0 µM 86.2% | [9]; at 1.2 µM 86% | [9]; at 3.7 µM 93% | [9]; at 11.0 µM 97% | [9]; at 33.0 µM 99% | [9]; at 100.0 µM 98%

CC(=O)C1(O)Cc2c(O)c3c(c(O)c2C(OC2CC(N)C(O)C(C)O2)C1)C(=O)c1ccccc1C3=O (configuration not stated)
active: [10]; at 1.2 µM 82% | [10]; at 3.7 µM 92% | [10]; at 11.0 µM 95% | [10]; at 33.0 µM 96% | [10]; at 100.0 µM 97% | [11]; at 11.0 µM 88% | [11]; at 33.0 µM 96% | [11]; at 100.0 µM 98% | [16]; at 11.0 µM 92% | [16]; at 33.0 µM 97% | [16]; at 100.0 µM 98% | [13]; at 1.2 µM 86% | [13]; at 3.7 µM 92% | [13]; at 11.0 µM 94% | [13]; at 33.0 µM 97% | [13]; [18] 85% | [13]; at 50.0 µM 89.4% | [13]; at 100.0 µM 98% | [14]; at 11.0 µM 90% | [14]; at 33.0 µM 95% | [14]; at 50.0 µM 92.9% | [14]; at 100.0 µM 98% | [15]; at 11.0 µM 89% | [15]; at 33.0 µM 96% | [15]; at 100.0 µM 97% | [1]; at 50.0 µM 91% | [2]; at 11.0 µM 93% | [2]; at 33.0 µM 98% | [2]; at 100.0 µM 99% | [3]; at 50.0 µM 87.9% | [4]; at 11.0 µM 91% | [4]; at 33.0 µM 97% | [4]; at 50.0 µM 90.2% | [4]; at 100.0 µM 98% | [6]; at 11.0 µM 90% | [6]; at 33.0 µM 96% | [6]; at 100.0 µM 98% | [7]; at 11.0 µM 93% | [7]; at 33.0 µM 97% | [7]; at 100.0 µM 98% | [9]; at 11.0 µM 94% | [9]; at 33.0 µM 96% | [9]; at 100.0 µM 98%
inactive: [11]; at 1.2 µM 25% | [11]; at 3.7 µM 31% | [16]; at 1.2 µM 4% | [16]; at 3.7 µM 45% | [13]; [17] 24% | [14]; at 1.2 µM 15% | [14]; at 3.7 µM 50% | [14]; [17] -32% | [14]; [18] 47% | [15]; at 1.2 µM -4% | [15]; at 3.7 µM 33% | [1]; [17] -25% | [1]; [18] 65% | [2]; at 1.2 µM -1% | [2]; at 3.7 µM 46% | [3]; [17] -15% | [3]; [18] 41% | [4]; at 1.2 µM -7% | [4]; at 3.7 µM 8% | [4]; [17] -42% | [4]; [18] 16% | [6]; at 1.2 µM 1% | [6]; at 3.7 µM 22% | [7]; at 1.2 µM -14% | [7]; at 3.7 µM 60% | [8]; [17] -33% | [8]; [18] 54% | [9]; at 1.2 µM 1% | [9]; at 3.7 µM 60%
